Laboratory results as given in PubChem BioAssay (NCI).
Where “and” joins values, the source holds several entries; their conditions need not be identical. Equal entries are not always repeated. This is part of a sample that, as a whole, favours compounds with a hit. Of some 79,000 tested, about 15% had one in any assay. A number with no mark means an inactive call. Calls of active or inactive are those of the source. Cut-off read from the data, not from the text of the source: active = growth inhibition above about 70%; inactive = the rest. Where a SMILES comes first, the peptide text is derived from it. [ ]: non-standard residue; d: D form. The star is where a group is joined. ξ: configuration not given here. ξF = NC(Cc1ccccc1)C(=O)O; Cbz = O=C(OCc1ccccc1)*; Aib = CC(C)(N)C(=O)O

Columns and labels:
[1] = NCI Yeast Anticancer Drug Screen. Data for the rad50 strain (AID 155);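 note: 0% = growth of vehicle-only cultures of the same strain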; settings: S. cerevisiae rad50 strain growth inhibition, active compounds read high; at 50.0 µM unless noted
Outline: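 Genetically altered yeast (DNA repair pathway); compound treatment; growth inhibition vs vehicle ctrl.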

[2] = NCI Yeast Anticancer Drug Screen. Data for the mec2-1 strain (AID 157); settings: S. cerevisiae mec2-1 strain, active compounds read high; at 50.0 µM unless noted
Outline: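 Vehicle-treated cultures served as reference for growth inhibition of compound-exposed mec2-1 yeast.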

[3] = NCI Yeast Anticancer Drug Screen. Data for the sgs1 mgt1 strain (AID 161);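 note: 0% = growth of cultures given vehicle only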; settings: S. cerevisiae sgs1 mgt1 strain, active compounds read high; at 50.0 µM unless noted
Outline: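 Genetically altered yeast, compound exposure, growth inhibition relative to vehicle.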

[4] = NCI Yeast Anticancer Drug Screen. Data for the cln2 rad14 strain (AID 165);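 note: 0% = growth equal to vehicle treated cultures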; settings: S. cerevisiae cln2 rad14 strain, active compounds read high; at 50.0 µM unless noted
Outline: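 Each compound was tested on cln2 rad14 yeast. Inhibition of growth was calculated against vehicle-exposed controls.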

[5] = NCI Yeast Anticancer Drug Screen. Data for the bub3 strain (AID 167); settings: S. cerevisiae bub3 mutant strain, active compounds read high; at 50.0 µM unless noted
Outline: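 Yeast carrying a defined mutation is treated with each compound, and growth is compared with that of vehicle-exposed cells to give inhibition.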

[6] = NCI Yeast Anticancer Drug Screen. Data for the mlh1 rad18 strain (AID 175); settings: S. cerevisiae mlh1 rad18 strain growth inhibition, active compounds read high; at 50.0 µM unless noted
Outline: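 Vehicle-treated cultures served as the reference for growth inhibition in a yeast strain carrying DNA damage repair alterations exposed to each compound.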

Row | SMILES | growth inhibition [1] | growth inhibition [2] | growth inhibition [3] | growth inhibition [4] | growth inhibition [5] | growth inhibition [6]
1 | CCCCN(CCCC)CCCC(O)c1c2ccccc2nc2ccccc12 (centres undefined) | -3.55% | -5.95% | 7.6% | -13.9% | 1.4% | 12.6%
2 | Clc1ccc(Oc2ncnc3nc[nH]c23)cc1 | 3.6% | 5.75% | 2.85% | -1.35% | -1.5% | 23.5%
3 | CCOC(=O)Cn1cncc1C | -33.6% | -6.6% | -13.5% | -73.6% | -3.4% | -7.1%
4 | CCCCOC/N=C(/N)NC#N | 10.9% | 2.15% | -5.2% | 28.6% | -4.1% | 17.7%
5 | Oc1cc2c(cc1-c1cc3c(cc1O)OCO3)OCO2 | -21.1% | -15.3% | -5.15% | -41% | -3.2% | 0.55%
6 | OCCCCCCCl | -28.8% | -24.8% | -11.6% | -6.65% | -3.05% | 3.6%
7 | CC(=O)Nc1cc(C(=O)Nc2cc(C(=O)Nc3cc(C(=O)Nc4cc(C(=O)Nc5cc(C(=O)NCCC(=O)NCCCN(C)C)n(C)c5)n(C)c4)n(C)c3)n(C)c2)n(C)c1 | 9.7% | -41.5% | -18.6% | -4% | -31.9% | -37.8%
8 | O=C(O)CCNC(=O)CNC(=O)OCc1ccccc1 | 3.9% | 10.6% | -2.85% | 5.55% | -0.25% | -9.65%
9 | Cc1ccc(NC(=O)c2cccc(OP(=O)(O)Nc3ccc(C)cc3)c2)cc1 | -13.7% | 2.7% | 2.8% | 17% | -0.95% | -17%
10 | OC(COc1cccc(C(F)(F)F)c1)CN1CCN(c2cccc(F)c2)CC1 (centres undefined) | 98.7% (active) | 99% (active) | 99.1% (active) | 97.9% (active) | 98.7% (active) | 99% (active)
11 | O=C1NCC2(CCNCC2)N1 | -10.3% | 16.7% | 6.45% | 15.6% | 11.1% | -70.6%
12 | CC(=O)N1C(=O)C2(c3ccccc31)c1cccc3c1C(=C1C(=O)OC(=O)C12)C(=O)N3C(C)=O (centres undefined) | 64.5% | 22.4% | 52.3% | 9.55% | 8.85% | 48.1%
13 | COC(=O)C(C)(C)NC(=O)C(Cc1ccccc1)NC(=O)C(C)(C)NC(=O)OCc1ccccc1 (centres undefined) (Cbz-[Aib]-[ξF]-[Aib]-OMe) | 18.9% | 4.8% | -6.2% | 23.1% | 12.4% | -1.2%
14 | CCCC(=O)NC(Nc1ccc(S(=O)(=O)Nc2cc(C)on2)cc1)(C(=O)OCC)C(F)(F)F (centres undefined) | 32.8% | -18.9% | 4.75% | 18.1% | -14.4% | -40.8%
15 | C/C(CCC(CC(=O)O)C(C)C)=N\NC(N)=O (centres undefined) | -5.85% | 1.8% | -6.65% | -35.9% | -27.4% | 4.65%
16 | CN1CCC(O)CC1 | 7.6% | -23.4% | -11.3% | -0.35% | 6.35% | -3%
17 | O=[N+]([O-])c1ccc(N/N=C2/CC3CCC2C3)c([N+](=O)[O-])c1 (centres undefined) | -4.3% | -21.4% | 0.8% | -7.05% | 5.6% | 0.55%
18 | Cn1c2ccccc2c2c3c(ccc21)C(=O)N(c1ccccc1)C3=O | 11.7% | -4.7% | 12.9% | -3.5% | 12.4% | 2.95%
19 | COc1ccc(N(C(=O)NCCO)c2ccccc2)cc1 | -3.75% | -15.8% | 14.9% | 14.6% | -2.3% | 26.7%
20 | CCC(CC)/C(=N/Nc1ccc([N+](=O)[O-])cc1[N+](=O)[O-])C1=CCCCC1 | -8.3% | -12.1% | -5.1% | -24.1% | -7.3% | -15.7%

Row | SMILES | growth inhibition [1] | growth inhibition [2] | growth inhibition [3] | growth inhibition [4] | growth inhibition [5] | growth inhibition [6]
21 | CN(Cc1ccc2nc(N)nc(N)c2c1)c1ccc(C(=O)NC(CCC(=O)O)C(=O)O)cc1 (centres undefined) | 65.3% | 88.8% (active) | 77.8% (active) | 4.7% | -24.5% | 33.3%
22 | Cc1c(Cl)cccc1NC(=O)CCl | 7.95% | 32.1% | 28.2% | 5.75% | -3.85% | 16.2%
23 | O=C(O)CCC(=O)CCC(=O)O | 13.7% | -8.85% | 3.6% | 2% | -14.6% | 7.2%
24 | CN(C)C(=O)NCCN(CCNC(=O)N(C)C)C(=O)N(C)C | -1.7% | 13.2% | -0.9% | -28.3% | -18.8% | -4.15%
25 | N#Cc1ccc(Nc2cnc3cc(N)ccc3n2)cc1 | 38.6% | -10.2% | 13.6% | 18% | 12.8% | 34.6%
26 | C=CCC(O)c1ccccc1OC (centres undefined) | 9.75% | 9.25% | 20.8% | 5.15% | -5.9% | 7.95%
27 | C=C(Br)CNC(=O)CCC(=O)NCC(=C)Br | -27.5% | -11.8% | -3.35% | -5.9% | -21.4% | -57.7%
28 | O=C(O)CNOCN1C(=O)c2ccccc2C1=O | 11.6% | -1.25% | 13.3% | -21.6% | -16% | 14.4%
29 | Cc1cn(C2CC(O)C(CO)O2)c(=O)nc1N1CCSCC1 (centres undefined) | 2.5% | -7.05% | -2.6% | -32.8% | -12% | -8.8%
30 | O=C(c1ccccc1)N1c2ccc([N+](=O)[O-])cc2Sc2cc([N+](=O)[O-])ccc21 | 16.7% | -3.45% | 33.6% | 8.35% | -10.7% | 13.1%
31 | O=C1c2ccccc2C(=O)c2cc3nc4c5ccccc5c5ccccc5c4nc3cc21 | -35% | -21.2% | -27.2% | -37.6% | 3.35% | -13.6%
32 | Cc1sc2nc3n(c(=O)c2c1C)N=CN(c1ccc(Cl)cc1)C3 | 5.5% | 5.1% | 7.8% | -3.15% | 0.05% | -45.2%
33 | O=C(Nc1ccc(Cl)cc1)C(Cl)C(Cl)c1ccc(Cl)cc1 (centres undefined) | -15.6% | -6.3% | -7.65% | -22.4% | 9.05% | -23.1%
34 | NCC(O)C(O)C(O)CO (centres undefined) | 6.15% | -6% | -1.3% | -20% | 9.1% | -8.8%
35 | Oc1cc2c(cc1C(Nc1ncccn1)c1ccc3c(c1)OCO3)OCO2 (centres undefined) | -0.4% | 6.8% | 12.8% | -16.3% | 19.4% | 15.3%
36 | O=C1OC(C(O)C(O)CO)C(O)C1O (centres undefined) | 8.2% and -17.4% | 7.7% and -27.4% | 1.35% and -34.2% | -16.9% and -32.7% | 14.4% and -0.9% | -23.7% and -1.8%
37 | Cc1[nH]c(N)nc(=S)c1CCCNc1ccccc1 | 6.45% | 2.1% | 6.8% | -9.15% | -32.3% | 26.2%
38 | Cc1ccc(S(=O)(=O)NC(=O)NC(C)C(=O)O)cc1 (centres undefined) | -1.15% | -5.65% | -13.2% | 0.2% | 2.5% | -7.65%
39 | CCOC(=O)N1C(=O)C2C3C=CC(C2C1=O)C1C2C(=O)N(C(=O)OCC)C(=O)C2C31 (centres undefined) | 1.4% | -3.15% | -37.4% | -0.55% | -19.9% | -37.6%
